# Measurements as given in PMC8769072, “Proteome‐scale mapping of binding sites in the unstructured regions of the human proteome” (Molecular Systems Biology, 2022).
# CEP55 160-217, Q53EZ4, sequence (Q53EZ4 160-217): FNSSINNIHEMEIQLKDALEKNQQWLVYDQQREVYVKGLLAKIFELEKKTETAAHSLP
# CLTC 1-364, Q00610, sequence (Q00610 1-364): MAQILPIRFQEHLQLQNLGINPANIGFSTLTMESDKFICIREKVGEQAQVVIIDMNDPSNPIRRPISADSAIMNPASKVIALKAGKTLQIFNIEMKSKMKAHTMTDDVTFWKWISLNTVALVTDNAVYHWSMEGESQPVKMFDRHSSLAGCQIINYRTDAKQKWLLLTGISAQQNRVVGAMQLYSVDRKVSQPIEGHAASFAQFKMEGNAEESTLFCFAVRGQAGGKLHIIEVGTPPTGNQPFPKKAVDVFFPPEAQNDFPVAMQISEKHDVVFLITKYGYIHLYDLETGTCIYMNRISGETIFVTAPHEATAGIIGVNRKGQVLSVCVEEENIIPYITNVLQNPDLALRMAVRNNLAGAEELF
# CRK 124-198, P46108, sequence (P46108 124-198): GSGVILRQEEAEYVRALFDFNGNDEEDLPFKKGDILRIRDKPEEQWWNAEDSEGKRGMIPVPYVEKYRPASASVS
# AP2B1 700-937, P63010, sequence (P63010 700-937): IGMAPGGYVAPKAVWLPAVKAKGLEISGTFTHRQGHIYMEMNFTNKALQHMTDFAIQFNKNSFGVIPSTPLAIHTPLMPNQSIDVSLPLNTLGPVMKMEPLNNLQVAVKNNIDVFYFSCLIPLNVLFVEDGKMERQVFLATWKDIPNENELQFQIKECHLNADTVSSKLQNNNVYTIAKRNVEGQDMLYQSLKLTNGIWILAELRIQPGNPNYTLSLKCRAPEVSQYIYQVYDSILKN
binder,measurement,setting,value
"PPAAVYYAPAGPTSAQ [AKNA, Q7Z591]",selected by phage display,"CEP55 160-217, Q53EZ4",confidence 3 (active)
"AQDFFQRWKQLSLPQQ [AP2A1, O95782]",selected by phage display,"CALM1 2-149, P0DP23",confidence 2 (active)
"MMLSEQAQKWFPTHVQ [RAB11FIP2, Q7L804]",selected by phage display,"CALM1 2-149, P0DP23",confidence 2 (active)
"AREPPADVWTPPARAS [TRIM25, Q14258]",selected by phage display,"CEP55 160-217, Q53EZ4",confidence 2 (active)
"LWLALRETVYDPSLPA [DISP2, A7MBM2]",selected by phage display,"CALM1 2-149, P0DP23",confidence 3 (active)
"AWSDVVGRRSSLLAAI [MFSD9, Q8NBP5]",selected by phage display,"CALM1 2-149, P0DP23",confidence 2 (active)
"SIPRSWPSAHSVSNIL [PAX1, P15863]",selected by phage display,"CALM1 2-149, P0DP23",confidence 2 (active)
"VGSLIDFGPEAPTSSP [KIAA0513, O60268]",selected by phage display,"CLTC 1-364, Q00610",confidence 3 (active)
"SFWLFRVSPTTFPFLY [ATP8B3, O60423]",selected by phage display,"CALM1 2-149, P0DP23",confidence 2 (active)
"GTHWRVLGLALLSVGV [CD3E, P07766]",selected by phage display,"CALM1 2-149, P0DP23",confidence 3 (active)
"WQRLQSNPHLKEGSVT [ACY1, Q03154]",selected by phage display,"CALM1 2-149, P0DP23",confidence 2 (active)
"WSYLMHFLFDHSNLGS [OR52I1, Q8NGK6]",selected by phage display,"CEP55 160-217, Q53EZ4",confidence 2 (active)
"NSTSRPTLPVKSLAQR [SZRD1, Q7Z422]",selected by phage display,"CRK 124-198, P46108",confidence 2 (active)
"LSETVTKPPLPQKNTA [NSUN7, Q8NE18]",selected by phage display,"CRK 124-198, P46108",confidence 3 (active)
"GQVQVADLLGINGTGE [CCDC141, Q6ZP82]",selected by phage display,"CLTC 1-364, Q00610",confidence 2 (active)
"DWSNLVDAAKAYEVQR [SIPA1L1, O43166]",selected by phage display,"CALM1 2-149, P0DP23",confidence 3 (active)
"KWPSLATLAATPISSS [AGAP7P, Q5VUJ5]",selected by phage display,"CALM1 2-149, P0DP23",confidence 3 (active)
"ANTLPVSGNLIDLYGN [MITF, O75030]",selected by phage display,"CLTC 1-364, Q00610",confidence 3 (active)
"PPATSYAPSDVPSGVA [MALL, Q13021]",selected by phage display,"CEP55 160-217, Q53EZ4",confidence 2 (active)
"APSLPGKGSGASVALM [ZNF469, Q96JG9]",selected by phage display,"CRK 124-198, P46108",confidence 3 (active)
"NLPPPLPPKKYAITSV [USP53, Q70EK8]",selected by phage display,"CRK 124-198, P46108",confidence 2 (active)
"KEPPAKVPEVPKKIVV [TTN, Q8WZ42]",selected by phage display,"CRK 124-198, P46108",confidence 3 (active)
"DRSWHQMVVRALSSQE [HSH2D, Q96JZ2]",selected by phage display,"CALM1 2-149, P0DP23",confidence 2 (active)
"PPFTDYRQPPLDYRQP [MAGI2, Q86UL8]",selected by phage display,"CEP55 160-217, Q53EZ4",confidence 3 (active)
"PPPLPPKPRISSYPED [MAP4K5, Q9Y4K4]",selected by phage display,"CRK 124-198, P46108",confidence 2 (active)
"AWKSLTDKVQEARSNA [KMT2A, Q03164]",selected by phage display,"CALM1 2-149, P0DP23",confidence 2 (active)
"MAAWKSWTALRLAATV [TMX3, Q96JJ7]",selected by phage display,"CALM1 2-149, P0DP23",confidence 2 (active)
"PPSQSYGGGPAQVPLP [ANXA7, P20073]",selected by phage display,"CEP55 160-217, Q53EZ4",confidence 2 (active)
"LPLIDFADTPEAHVAV [GTSE1, Q9NYZ3]",selected by phage display,"CLTC 1-364, Q00610",confidence 3 (active)
"EISNRWKLAQVQVQKD [EXOSC10, Q01780]",selected by phage display,"CALM1 2-149, P0DP23",confidence 2 (active)
"LWPVLRSDAFSGLTAL [FIGN, Q5HY92]",selected by phage display,"CALM1 2-149, P0DP23",confidence 3 (active)
"SADLIQFEERPQEPSE [MARF1, Q9Y4F3]",selected by phage display,"CLTC 1-364, Q00610",confidence 3 (active)
"SNWSPLGPPSSPYGAA [MAML3, Q96JK9]",selected by phage display,"CEP55 160-217, Q53EZ4",confidence 2 (active)
"SLISWDEPGVDFYSKP [PIK3C2B, O00750]",selected by phage display,"CLTC 1-364, Q00610",confidence 4 (active)
"PALPSKLLSSGSAKAD [IL17RD, Q8NFM7]",selected by phage display,"CRK 124-198, P46108",confidence 3 (active)
"DAKAPPTAAYAGAAPA [CEBPB, P17676]",selected by phage display,"CEP55 160-217, Q53EZ4",confidence 4 (active)
"LSIPVTSEPPALPPKP [DOCK4, Q8N1I0]",selected by phage display,"CRK 124-198, P46108",confidence 2 (active)
"WPLLRKQLEGRLALPS [SPATA31A6, Q5VVP1]",selected by phage display,"CALM1 2-149, P0DP23",confidence 2 (active)
"VTAGWTWPALRTLSSL [NFKBIE, O00221]",selected by phage display,"CALM1 2-149, P0DP23",confidence 2 (active)
"MQIPQAPWPVVWAVLQ [PDCD1, Q15116]",selected by phage display,"AP2B1 700-937, P63010",confidence 4 (active)
"QVPSLPLKDSQELTAS [ZKSCAN5, Q9Y2L8]",selected by phage display,"CRK 124-198, P46108",confidence 4 (active)
"PPSADYSTPPHRTVPE [BAHD1, Q8TBE0]",selected by phage display,"CEP55 160-217, Q53EZ4",confidence 3 (active)
"GPPSLNYIPPVLQLSG [TEX14, Q8IWB6]",selected by phage display,"CEP55 160-217, Q53EZ4",confidence 2 (active)
"EHNLITWTDGPPPVQF [MAU2, Q9Y6X3]",selected by phage display,"CLTC 1-364, Q00610",confidence 4 (active)
"AVPSNASWEQAMKMVV [PRPF40B, Q6NWY9]",selected by phage display,"CALM1 2-149, P0DP23",confidence 2 (active)
"EVAFGKEGLWKLLGGF [GNL3, Q9BVP2]",selected by phage display,"CALM1 2-149, P0DP23",confidence 2 (active)
"WNLLQQQTTTTSSKNL [KRT4, P19013]",selected by phage display,"CALM1 2-149, P0DP23",confidence 3 (active)
"PPVPPKSEAVREEARL [GAREM1, Q9H706]",selected by phage display,"CRK 124-198, P46108",confidence 4 (active)
"PQSPPASMYGSTGSLL [PSD, A5PKW4]",selected by phage display,"CEP55 160-217, Q53EZ4",confidence 2 (active)
"TNLPDVPNKSAPSPTS [ZNF462, Q96JM2]",selected by phage display,"CRK 124-198, P46108",confidence 2 (active)
"PVSSLAEPDLINFMDF [DENND4C, Q5VZ89]",selected by phage display,"CLTC 1-364, Q00610",confidence 2 (active)
"PYPKWNSVFDQLTQVV [MAP2K4, P45985]",selected by phage display,"CALM1 2-149, P0DP23",confidence 3 (active)
"DLLSGDLIFLGSDSHP [GJB5, O95377]",selected by phage display,"CLTC 1-364, Q00610",confidence 3 (active)
"SISSQVSSAVMKSLLA [IL16, Q14005]",selected by phage display,"CALM1 2-149, P0DP23",confidence 2 (active)
"GGLLHWERLLGGLGGE [NCKAP5L, Q9HCH0]",selected by phage display,"CALM1 2-149, P0DP23",confidence 2 (active)
"AWKTALLANVGTISAI [PERM1, Q5SV97]",selected by phage display,"CALM1 2-149, P0DP23",confidence 2 (active)
"WKTLKERESILKLLDG [TADA3, O75528]",selected by phage display,"CALM1 2-149, P0DP23",confidence 3 (active)
"TNWTLLKSDMNKPHLI [TTLL6, Q8N841]",selected by phage display,"CALM1 2-149, P0DP23",confidence 2 (active)
"PTPVLMNQPPQIAPKR [EIF4G1, Q04637]",selected by phage display,"CRK 124-198, P46108",confidence 3 (active)
"GLLLMEEEGHSDLISF [TMEM94, Q12767]",selected by phage display,"CLTC 1-364, Q00610",confidence 4 (active)
"MAVGPPDAPVGGPLTF [INO80E, Q8NBZ0]",selected by phage display,"CEP55 160-217, Q53EZ4",confidence 2 (active)
"STWGTVKDSLKALSSA [SRARP, Q8NEQ6]",selected by phage display,"CALM1 2-149, P0DP23",confidence 2 (active)
